Sampled rows, rich in hits. Any-hit rate of the full collection: about 19%.
S-ASM inh: human S-ASM enzyme inhibition; P17405; placental ASM, HMU-PC fluorogenic substrate, 60 min; Potency, µM (top dose mostly 57.5 µM), most hits filed as inhibitors; 340,000 compounds, 0.006% hits
Target sequence (P17405 47-631 limits assumed): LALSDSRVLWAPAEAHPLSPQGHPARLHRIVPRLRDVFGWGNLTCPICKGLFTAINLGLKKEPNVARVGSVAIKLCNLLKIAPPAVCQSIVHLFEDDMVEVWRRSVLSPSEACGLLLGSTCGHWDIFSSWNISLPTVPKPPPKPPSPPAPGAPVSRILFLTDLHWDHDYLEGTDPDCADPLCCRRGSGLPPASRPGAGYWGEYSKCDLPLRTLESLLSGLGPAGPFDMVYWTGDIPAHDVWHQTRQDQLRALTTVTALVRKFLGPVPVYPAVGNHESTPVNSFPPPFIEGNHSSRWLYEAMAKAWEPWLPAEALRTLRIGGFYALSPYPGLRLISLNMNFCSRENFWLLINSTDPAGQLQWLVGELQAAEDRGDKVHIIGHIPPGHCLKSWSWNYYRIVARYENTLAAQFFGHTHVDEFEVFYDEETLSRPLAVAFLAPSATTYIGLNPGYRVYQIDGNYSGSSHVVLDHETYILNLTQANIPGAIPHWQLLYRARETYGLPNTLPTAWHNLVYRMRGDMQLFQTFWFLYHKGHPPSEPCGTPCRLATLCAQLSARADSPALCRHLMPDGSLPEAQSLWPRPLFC
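Fluorescence read-out (Ex 386 nm, Em 447 nm) after stopping the reaction at pH 10. Enzyme: ASM from human placenta; substrate HMU-PC0, 9 uM final; 60 min, 37 °C. Compound preincubation 10 min, ambient temperature.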
TGFb inhibitor: blocks TGF-b signaling; HepG2 CAGA-GFP TGF-b/SMAD3 reporter, GFP fluorescence, 18 h; TGF-beta stimulated, 500 pg/mL final; Potency, µM (highest dose often 46.1 µM), actives largely listed as inhibitors; 410,000 compounds, 1.2% hits; note: nearly all actives have a fitted effect of over 65% in size
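Inhibition of TGF-beta-driven CAGA-GFP reporter expression in HEPG2 cells is measured by cellular GFP fluorescence after 18 h stimulation with 500 pg/mL recombinant TGF-beta in 1% FBS medium at 37 degrees C.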
TDP1 cell noCPT: qHTS for Inhibitors of human tyrosyl-DNA phosphodiesterase 1 (TDP1): qHTS in cells in absence of CPT; DT40 Tdp1-/- hTDP1 cells, no CPT, ATP luminescence, 48 h; Potency, µM (doses to about 46.2 µM), usual class: inhibitors; 420,000 compounds, 15% hits; AID 686978, 2013; note: nearly all actives have a fitted effect of over 55% in size
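A cellular qHTS used chicken DT40 cells lacking endogenous Tdp1 but carrying stably transfected human TDP1. Compounds were applied without camptothecin, and cell growth kinetics were judged by ATP-dependent luminescence after ≥48 hr.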
HepG2 viability: kills HepG2 cells in TGF-b inhibitor counter-screen; HepG2 CAGA-GFP viability, ATP luminescence, 18 h; AID 588856; 410,000 compounds, 0.76% hits; Potency, µM (top dose mostly 46.1 µM), most hits filed as cytotoxic
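CellTiter-Glo luminescence gave cytotoxicity after 18 hours at 37 degrees C. The cells were HepG2 CAGA-GFP in 1% FBS DMEM, stimulated with 500 pg/mL TGF-beta after compound addition. %Activity was normalised to no-cell wells (complete cell-killing) and DMSO (no toxicity), and curves were fitted and classified.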
TDP1 cell CPT: DT40-hTDP1 cell growth loss with CPT. AID 686979. chicken DT40 Tdp1-/-;hTDP1 cells + 20 nM CPT, ATP luminescence, 48 h. Potency, µM (series often up to 46.2 µM), usual class: inhibitors. 420,000 compounds, 12% hits; note: nearly all actives have a fitted effect of over 55% in size
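Chicken DT40 Tdp1-/- cells stably complemented with human TDP1 were seeded at 400 cells/well in medium containing 20 nM camptothecin, exposed to pin-transferred compounds, and grown at 37 °C for at least 48 hr. Viability was read as ATP luminescence.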
IL-1B inflam inh: blocks inflammasome-driven IL-1 beta release; THP-1 LPS/ATP IL-1B secretion, AlphaLISA, 16 h; hits give low values; activity change, % at 57.5 µM; 360,000 compounds, 4.7% hits; in the data active = activity change below about -50%; inconclusive = mostly about -30% to -49%
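THP-1 cells pretreated 1 hr with compounds (up to 57.5 uM final), then stimulated with LPS (250 ng/mL final) plus ATP (1.25 mM final); secreted IL-1B measured by AlphaLISA after 16 hr, decreased signal indicating inhibition.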
Of the large screens only hits and unclear results are named; the others gave an inactive call. Unless noted, calls come from the whole dose curve; as a rule, active = well fitted curve in the direction sought with a large enough effect; inconclusive = small, poorly fitted or top-dose-only effect, or another doubt; inactive = no such curve, though single readings can be large; an effect the other way counts as inactive or inconclusive.

Cc1ccc(CNC(=O)c2cc3c(=O)n4ccccc4nc3n(Cc3ccco3)c2=N)cc1	TDP1 cell noCPT 15µM, TDP1 cell CPT 13µM, IL-1B inflam inh -94
C/C(N)=C(/C#N)C(=O)CSc1nnnn1-c1ccc(C)cc1C	TDP1 cell noCPT 13µM, TDP1 cell CPT 23µM
COc1ccc(-c2nc(-n3c(C)c(C(C)=O)c(C(C)=O)c3C)sc2C)cc1	TDP1 cell noCPT 23µM, TDP1 cell CPT 21µM
O=C(CSc1nc2c(oc3ccccc32)c(=O)n1Cc1ccco1)Nc1ccccc1	none (no result: S-ASM inh, IL-1B inflam inh)
COCCn1c(SCC(=O)Nc2cccc(NC(C)=O)c2)nc2c([nH]c3ccccc32)c1=O	TDP1 cell noCPT 3.3µM, TDP1 cell CPT inconclusive
O=C(O)c1ccc(N/N=C/c2ccc3nccnc3c2)cc1	TDP1 cell noCPT 12µM, TDP1 cell CPT 12µM
CC(OC(=O)CN1C(=O)c2ccccc2C1=O)C(=O)N(C)c1ccccc1 (stereo unspecified)	none
COc1ccc(-c2cc(C(=O)N3CC(C)CC(C)C3)c3ccccc3n2)cc1 (stereo unspecified)	TGFb inhibitor inconclusive, TDP1 cell noCPT 21µM, TDP1 cell CPT inconclusive, IL-1B inflam inh inconclusive
c1ccc(CNc2ncnc3sc4c(c23)CCCC4)nc1	TGFb inhibitor inconclusive, TDP1 cell noCPT 23µM, TDP1 cell CPT 16µM
CCOc1ccc(NC(=O)C2CCCN(c3nn4c(=O)cc(C)nc4s3)C2)cc1 (stereo unspecified)	none
CCN(c1ccccc1)S(=O)(=O)c1ccc(C(=O)NCC(=O)Nc2ccc(F)c(F)c2F)cc1	TGFb inhibitor inconclusive, TDP1 cell noCPT 15µM, TDP1 cell CPT 15µM
CN1N/C(=C\c2ccccc2)N=C2C(=O)N(C)C(=O)N=C21	TDP1 cell noCPT inconclusive, HepG2 viability 1.1µM, TDP1 cell CPT 1.4µM (no result: S-ASM inh, IL-1B inflam inh)
O=C(Nc1nc(-c2ccccn2)cs1)c1cc(Cl)ccc1[N+](=O)[O-]	TGFb inhibitor 11.2µM, TDP1 cell noCPT 1.46µM, TDP1 cell CPT 0.82µM
CC(=O)Nc1ccc(NC(=O)c2nc(SCc3ccccc3C)ncc2Cl)cc1	none (no result: S-ASM inh, IL-1B inflam inh)
CC(C)CC1C(=O)N(Cc2cn(CCC3OCCCO3)nn2)CCS(=O)(=O)N1Cc1ccc(-c2ccccc2)cc1 (stereo unspecified)	TDP1 cell noCPT inconclusive, TDP1 cell CPT inconclusive (no result: S-ASM inh)
COc1ccc(OC)c(CNc2sc3c(c2C(=O)Nc2cc(OC)ccc2OC)CCCC3)c1	TDP1 cell noCPT inconclusive, TDP1 cell CPT inconclusive (no result: S-ASM inh, IL-1B inflam inh)
COc1cc(/C=C(\C#N)c2nc3ccccc3[nH]2)cc(OC)c1O	TDP1 cell noCPT 13µM, TDP1 cell CPT 16µM, IL-1B inflam inh -60
COCCn1c(SCC(=O)Nc2ccccc2C)nc2c(oc3ccccc32)c1=O	TGFb inhibitor inconclusive
O=C(CSc1nnc(COc2ccccc2)n1-c1ccccc1)c1cccs1	TGFb inhibitor inconclusive, TDP1 cell noCPT 20.6µM, TDP1 cell CPT 18.4µM, IL-1B inflam inh inconclusive
COc1ccc(NC(=O)C2CC(c3ccccc3O)=NO2)cc1OC (stereo unspecified)	none
Cc1cccc2c1NC(=O)/C2=C\C(=O)c1cccs1	TGFb inhibitor 10µM, TDP1 cell noCPT 4.6µM, TDP1 cell CPT 4.6µM, IL-1B inflam inh -122
CCSc1nnc2c(n1)OC(c1cc(OC)c(OC)c(OC)c1)Nc1ccccc1-2 (stereo unspecified)	none (no result: S-ASM inh, IL-1B inflam inh)
COc1ccccc1OCCn1c(NC(=O)c2ccc(Cl)cc2)nc2ccccc21	none (no result: S-ASM inh, IL-1B inflam inh)
CCOC(=O)[C@H]1[C@H]2COc3ccc(OC)cc3[C@@H]2N2C(=O)CN(Cc3ccco3)C(=O)[C@@]12C	TDP1 cell CPT inconclusive
CC(=O)NC(c1ccccc1)c1cc(Cl)c2cccnc2c1O (stereo unspecified)	TGFb inhibitor inconclusive, TDP1 cell noCPT inconclusive, TDP1 cell CPT inconclusive
CCOc1ccc(NCc2cccn2-c2nnc(N3CCC(C(=O)NCCc4ccc(OCC)c(OCC)c4)CC3)s2)cc1	TDP1 cell noCPT 8.2µM, TDP1 cell CPT 14.6µM (no result: S-ASM inh, TGFb inhibitor, IL-1B inflam inh)
CCc1cccc2sc(N(CCCN3CCOCC3)C(=O)CS(=O)(=O)c3ccccc3)nc12	TDP1 cell noCPT inconclusive, TDP1 cell CPT inconclusive
COc1ccc(OC)c(C2=CC(=O)C[C@H](c3ccc4c(c3)OCO4)C2)c1	TDP1 cell noCPT 10µM, TDP1 cell CPT 7.3µM
CCN(C(=O)CSc1nc2ccccc2nc1Cc1ccc(F)cc1)c1cccc(C)c1	TDP1 cell noCPT inconclusive, TDP1 cell CPT inconclusive (no result: S-ASM inh, IL-1B inflam inh)
Cc1c(C(=O)OCCOc2ccccc2)[nH]c2c1C(=O)CC(c1ccc(C(C)(C)C)cc1)C2 (stereo unspecified)	TDP1 cell noCPT inconclusive (no result: S-ASM inh, IL-1B inflam inh)
CC(=NNC(=O)c1ccccc1N)c1ccccc1O	TDP1 cell noCPT 5.8µM, TDP1 cell CPT 5.2µM (no result: S-ASM inh)
Nc1ccc(CSc2ccccc2)cc1	none
O=C(c1cc(COc2ccc3ncccc3c2)on1)N1CCCCCC1	TDP1 cell noCPT 2.6µM, TDP1 cell CPT 4.1µM
COc1ccc(NC(=O)c2cccc3c(-c4ccc(O)c(OC)c4)coc23)cc1	TDP1 cell noCPT 18µM, TDP1 cell CPT inconclusive (no result: S-ASM inh)
COc1ccc(C(CCNCc2ccc(N(C)C)cc2)c2ccccc2OC)cc1 (stereo unspecified)	TGFb inhibitor inconclusive, TDP1 cell noCPT 15µM, TDP1 cell CPT 18µM, IL-1B inflam inh -101
COc1ccc(OC)c(Nc2ncnc3sccc23)c1	TDP1 cell noCPT inconclusive
O=C1/C(=C/c2ccccn2)SC(=S)N1Nc1ncc(C(F)(F)F)cc1Cl	TDP1 cell noCPT inconclusive, TDP1 cell CPT 8.2µM
O=c1/c(=C\c2ccc(O)cc2)sc2n1C(c1ccccc1)C(c1ccccc1)=NN=2 (stereo unspecified)	TDP1 cell noCPT inconclusive, TDP1 cell CPT inconclusive, IL-1B inflam inh -65.0

Source: PubChem (National Center for Advancing Translational Sciences (NCATS))
